# From PubChem BioAssay (NCATS)
# Where “and” joins values, the source holds several entries; their conditions need not be identical. Equal values may be shown once. Records with an inconclusive call do not appear. Where a call stands in place of a potency, no number is given. Unmarked numbers belong to inactive results. Calls of active or inactive are those of the source. Calls follow the shape of the dose curve; as a rule, active = well fitted inhibition curve with a large enough effect; inconclusive = small, poorly fitted or top-dose-only effect; inactive = flat fitted curve, though single readings scatter.
# Legend:
# [1] = system: JCK; experiment: qHTS profiling for inhibitors of Plasmodium falciparum proliferation (AID 504749); also: potency is read from the fitted curve at half-maximal effect; conditions: P. falciparum in erythrocytes, SYBR Green DNA, 72 h; series mostly up to 28.7 µM
# Outline: (§1)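 Readout was DNA-dye fluorescence from lysed cultures, ex 485/em 535 nm. Parasitized red cells had grown 72 h with compound; data scaled between 0.29 uM artemisinin and DMSO wells and corrected using vehicle-only plates.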
# [2] = system: N140; experiment: as above; conditions: P. falciparum in erythrocytes, SYBR Green DNA, 72 h; series mostly up to 28.7 µM
# Outline: as §1
# [3] = system: P93_24; experiment: as above; conditions: P. falciparum in erythrocytes, SYBR Green DNA, 72 h; series mostly up to 28.7 µM
# Outline: as §1
# [4] = system: P94_40; experiment: as above; conditions: P. falciparum in erythrocytes, SYBR Green DNA, 72 h; series mostly up to 28.7 µM
# Outline: as §1
# [5] = system: PAD; experiment: as above; conditions: P. falciparum in erythrocytes, SYBR Green DNA, 72 h; series mostly up to 28.7 µM
# Outline: as §1
# [6] = system: PC15; experiment: as above; conditions: P. falciparum in erythrocytes, SYBR Green DNA, 72 h; series mostly up to 28.7 µM
# Outline: as §1
# [7] = system: PC26; experiment: as above; conditions: P. falciparum in erythrocytes, SYBR Green DNA, 72 h; series mostly up to 28.7 µM
# Outline: as §1
# [8] = system: PC49; experiment: as above; conditions: P. falciparum in erythrocytes, SYBR Green DNA, 72 h; series mostly up to 28.7 µM
# Outline: as §1
# [9] = system: SC27B; experiment: as above; conditions: P. falciparum in erythrocytes, SYBR Green DNA, 72 h; series mostly up to 28.7 µM
# Outline: as §1
# [10] = system: TAB109; experiment: as above; conditions: P. falciparum in erythrocytes, SYBR Green DNA, 72 h; series mostly up to 28.7 µM
# Outline: as §1
# [11] = system: TAB113; experiment: as above; conditions: P. falciparum in erythrocytes, SYBR Green DNA, 72 h; series mostly up to 28.7 µM
# Outline: as §1
# [12] = system: TAB165; experiment: as above; conditions: P. falciparum in erythrocytes, SYBR Green DNA, 72 h; series mostly up to 28.7 µM
# Outline: as §1
# [13] = system: W2; experiment: as above; conditions: P. falciparum in erythrocytes, SYBR Green DNA, 72 h; series mostly up to 28.7 µM
# Outline: as §1
# [14] = system: CRL-7250; experiment: Cytotoxic Profiling of Annotated Libraries Using Quantitative High-Throughput Screening (AID 1296008); conditions: Five cell lines viability, CellTiter-Glo ATP luminescence, 48-72 h; max response: hits give low values; also: potency is read from the fitted curve at half-maximal effect
# Outline: (§2)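 Cells exposed to compounds for 48 or 72 hr at 37 degrees Celsius. Viability read as ATP-coupled luminescence with CellTiter-Glo after 10 min at room temperature.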
# [15] = system: HEK293; experiment: as above; conditions: Five cell lines viability, CellTiter-Glo ATP luminescence, 48-72 h; max response: hits give low values
# Outline: as §2
# [16] = system: HaCat; experiment: as above; conditions: Five cell lines viability, CellTiter-Glo ATP luminescence, 48-72 h; max response: hits give low values
# Outline: as §2
# [17] = system: KB-3-1; experiment: as above; conditions: Five cell lines viability, CellTiter-Glo ATP luminescence, 48-72 h; max response: hits give low values
# Outline: as §2
# [18] = system: NIH3T3; experiment: as above; conditions: Five cell lines viability, CellTiter-Glo ATP luminescence, 48-72 h; max response: hits give low values
# Outline: as §2
# [19] = system: HEK293T; experiment: qHTS assay to identify novel small-molecules to repurpose for Merkel cell carcinoma treatment (AID 1296009); conditions: MCC and control cell lines, CellTiter-Glo viability, 72 h; at 44.8 µM (top of the series) unless noted
# Outline: (§3)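 Cells were incubated with compound for 72 hr at 37 degree celsius before CellTiter-Glo addition. Luminescence was normalized with no-cell wells as full cytotoxicity and DMSO as baseline.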
# [20] = system: HACAT; experiment: as above; conditions: MCC and control cell lines, CellTiter-Glo viability, 72 h; at 44.8 µM (top of the series) unless noted
# Outline: as §3
# Also: nearly all actives have a fitted effect of over 60% in size.
structure (smiles),measurement,setting,value
CNC[C@H](O)c1ccc(O)c(O)c1,Potency,[1],inactive
same,Potency,[2],inactive
same,Potency,[3],inactive
same,Potency,[4],inactive
same,Potency,[5],inactive
same,Potency,[6],inactive
same,Potency,[7],inactive
same,Potency,[8],inactive
same,Potency,[9],inactive
same,Potency,[10],inactive
same,Potency,[11],inactive
same,Potency,[12],inactive
same,Potency,[13],inactive
same,max response,[14],-3.3% and -3.53%
same,max response,[15],-3.32%
same,outcome,[15],inactive
same,max response,[16],-1.14% and -13.4%
same,max response,[17],2.62%
same,outcome,[18],inactive
same,outcome,[19],inactive [at 17.4 µM]
COCCCOc1ccnc(CS(=O)c2nc3ccccc3[nH]2)c1C (stereo not given),Potency,[1],inactive
same,Potency,[2],inactive
same,Potency,[4],inactive
same,Potency,[6],inactive
same,Potency,[7],19000 nM (active)
same,Potency,[8],inactive
same,Potency,[9],inactive
same,Potency,[10],inactive
same,Potency,[11],inactive
same,Potency,[13],1070 nM (active)
same,outcome,[14],inactive
same,max response,[15],1.81%
same,max response,[16],-2%
same,outcome,[16],inactive; activator
same,max response,[17],-10%
same,outcome,[17],inactive
same,max response,[18],-12.1% and 2.17%
same,outcome,[18],inactive
same,outcome,[20],inactive; activator
O=C1c2c(O)cc(O)cc2OC(c2ccc(O)c(O)c2)C1O (stereo not given),max response,[14],-1.4%
same,max response,[15],-0.947%
same,max response,[16],2.31%
same,outcome,[17],inactive
same,max response,[18],-9.07%
CC(C)C[C@H](NC(=O)[C@H](Cc1ccccc1)NC(=O)c1cnccn1)B(O)O,Potency,[14],59.6 nM (active) and 51.7 nM (active)
same,Potency,[15],47.3 nM (active) and 41.1 nM (active)
same,Potency,[16],188 nM (active)
same,Potency,[17],58 nM (active) and 105 nM (active)
same,Potency,[18],53.1 nM (active) and 11.6 nM (active)
CCOc1cc(CC(=O)N[C@@H](CC(C)C)c2ccccc2N2CCCCC2)ccc1C(=O)O,Potency,[1],inactive
same,Potency,[2],inactive
same,Potency,[3],inactive
same,Potency,[4],inactive
same,Potency,[5],inactive
same,Potency,[6],inactive
same,Potency,[7],inactive
same,Potency,[8],inactive
same,Potency,[9],inactive
same,Potency,[10],inactive
same,Potency,[11],inactive
same,Potency,[12],inactive
same,Potency,[13],inactive
same,outcome,[14],inactive
same,outcome,[15],inactive
same,outcome,[16],inactive
same,max response,[17],4.6%
same,outcome,[17],inactive
same,max response,[18],4.08%
same,outcome,[20],inactive
same,outcome,[19],inactive
CCCCc1ccc2nc(NC(=O)OC)[nH]c2c1,Potency,[1],inactive
same,Potency,[2],inactive
same,Potency,[3],inactive
same,Potency,[4],inactive
same,Potency,[5],inactive
same,Potency,[6],inactive
same,Potency,[7],inactive
same,Potency,[8],inactive
same,Potency,[9],inactive
same,Potency,[10],inactive
same,Potency,[11],inactive
same,Potency,[12],inactive
same,Potency,[13],inactive
same,Potency,[14],469 nM (active) and 266 nM (active)
same,Potency,[15],14.8 nM (active) and 188 nM (active)
same,max response,[16],3.13%
same,outcome,[16],inactive
same,Potency,[17],23.5 nM (active)
same,Potency,[18],16.6 nM (active)
same,outcome,[20],inactive
